Screening results as filed in PubChem BioAssay.
The list is not random: actives were taken first. Their share in the collection is about 0.37%.
CBFb RUNX1 block: CBF-beta/RUNX1 interaction disruption. Potency, µM (titrated, usually from 59.8 µM), inactives show at the top dose activity, negative = inhibition, usual class: inhibitors. Q01196+Q13951. AlphaScreen CBFb-His/RUNX1-biotin binding, biochemical. 230,000 tested, under 10 active. AID 1477; further: % of control where 0% means no effect
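Read-out: AlphaScreen. Format: His-CBF-beta with biotinylated RUNX1 (30 nM each) preincubated 20 min, compound 15 min, Ni-chelate plus streptavidin beads 90 min; room temperature throughout.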
Epigenetic reg: epigenetic control regulation, reporter derepression; actives 0.2% (n = 280,000); Potency, µM (titrated, usually from 53.9 µM), for inactives: at the top dose GFP activation, hits mostly activators; murine LDR cells, GFP reporter derepression, 30 h; AID 1865; further: potency means the concentration at half of the fitted maximal effect; % of control where 0% means no effect; nearly all actives have a fitted effect of over 60% in size
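GFP-positive cell count by laser-scanning cytometry (objects 20–120 um) after 30 h, 37 C compound exposure of murine LDR cells; reporter is CMV-GFP integrated at a silenced locus, inducible by HDAC or DNMT inhibitors.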
PTAP TSG101 blk: blocks PTAP/TSG101 interaction to inhibit HIV-1 budding; Q99816; Fluorescence polarization, FITC-PTAP peptide / Tsg101 binding; Potency, µM (titrated, usually from 115 µM), without a hit: at the top dose activity change, negative = inhibition, usual class: inhibitors; 340,000 tested, under 10 active; active means well fitted inhibition curve with a large enough effect in the main read-out, with a control signal flat, not every such curve was filed as active; inconclusive means small, poorly fitted or top-dose-only effect, or effect the other way, or a change in a side signal; inactive means no such curve, though single readings can be large or run the other way; further: potency means the concentration at half of the fitted maximal effect; % of control where 0% means no effect
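FP read-out: FITC-PTAP peptide, 50 nM final, binding Tsg101 binding domain, 10 uM final; 20 min, r.t.; 10 mM HEPES pH 7.5, 0.15 M NaCl, 0.01% Tween 20, 3 mM EDTA, 0.1 mM TCEP.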
Vif-A3G inh: inhibitors of Vif-APOBEC3G interaction; HeLa A3G-eYFP + Vif (tagged APOBEC3G with the HIV-1 protein that degrades it), YFP fluorescence, overnight; Potency, µM (top dose mostly 46.1 µM), without a hit: at the top dose activity, negative = active, actives largely listed as inhibitors; actives 0.076% (n = 410,000); AID 602310; further: potency means the concentration at half of the fitted maximal effect; on the % scale 0 is the no-effect control and ±100 the full control effect; nearly all actives have a fitted effect of over 60% in size
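HeLa cells stably expressing Vif and C-terminally eYFP-tagged A3G, seeded overnight at 37 deg C, then exposed to compound by pintool overnight at 37 deg C. Rise in yellow fluorescence (Ex 488/Em 500-530, Acumen) marks blocked Vif-driven A3G degradation.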
MBNL1-CUG inh: blocks human MBNL1 binding to CUG repeat RNA; actives 0.036% (n = 280,000); TR-FRET MBNL1-His/biotin-(CUG)12 binding, 665/545 ratio; Potency, µM (highest dose often 57.5 µM), without a hit: at the highest dose activity change, negative = inhibition, usual class: inhibitors; active means well fitted inhibition curve with a large enough effect in the signal ratio, with a control signal flat, not every such curve was filed as active; inconclusive means small, poorly fitted or top-dose-only effect, or effect the other way, or a change in a side signal; inactive means no such curve, though single readings can be large or run the other way; the % refers to the signal ratio; further: potency means the concentration at half of the fitted maximal effect; on the % scale 0 is the no-effect control and ±100 the full control effect
Target sequence (Q9NR56 whole entry, looked up): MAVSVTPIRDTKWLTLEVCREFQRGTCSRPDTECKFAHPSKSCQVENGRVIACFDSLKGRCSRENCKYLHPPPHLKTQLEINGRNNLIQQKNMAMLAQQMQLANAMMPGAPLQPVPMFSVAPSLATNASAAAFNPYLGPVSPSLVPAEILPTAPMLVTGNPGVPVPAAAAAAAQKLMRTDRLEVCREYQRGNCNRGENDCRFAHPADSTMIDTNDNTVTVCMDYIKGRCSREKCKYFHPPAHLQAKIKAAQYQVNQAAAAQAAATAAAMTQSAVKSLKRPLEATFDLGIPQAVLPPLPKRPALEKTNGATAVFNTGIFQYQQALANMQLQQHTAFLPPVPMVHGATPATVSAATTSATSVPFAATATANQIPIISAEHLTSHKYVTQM
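Compound titration spanned 92 nM–58 uM against the MBNL1-His/biotin-(CUG)12 complex. After 60 min at room temperature with 5 nM streptavidin-XL665 and 0.055 ng/ul terbium anti-His, ratiometric 665/545 nm emission (Ex 340 nm) normalized to controls.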
Vif-A3F inh: blocks the Vif interaction with APOBEC3F | HeLa A3F-eYFP + Vif (tagged APOBEC3F with the HIV-1 protein that degrades it), YFP fluorescence increase | Potency, µM (doses to about 46.1 µM), for inactives: top-dose activity, negative = active | actives 0.2% (n = 390,000) | AID 602313; further: potency means the concentration at half of the fitted maximal effect; % of control where 0% means no effect; nearly all actives have a fitted effect of over 65% in size
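HeLa cells stably expressing A3F-eYFP plus Vif, plated and incubated overnight at 37 deg C, then exposed to compounds overnight at 37 deg C. Blocked degradation read as raised yellow fluorescence (Ex 488/Em 500-530).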
MBNL1 TRFRET: MBNL1-poly(CUG) RNA binding inhibition confirmed; shares compounds with MBNL1-CUG inh; TR-FRET MBNL1-His / biotin-(CUG)12 binding, 60 min; Potency, µM (series often up to 57.6 µM), without a hit: top-dose activity change, negative = inhibition, most hits filed as inhibitors; actives 50% (n = 140)
MBNL1 AlphaScrn: blocks MBNL1 binding to (CUG)12 RNA in AlphaScreen; AlphaScreen MBNL1-His / biotin-(CUG)12 binding; shares compounds with MBNL1-CUG inh; Potency, µM (series often up to 57.7 µM), without a hit: top-dose activity, negative = inhibition, actives largely listed as inhibitors; AID 493205; actives 30% (n = 140)
MBNL1 HTRF CS: counter-screen for MBNL1-poly(CUG) RNA binding inhibitors. shares compounds with MBNL1-CUG inh. His-Menin/biotin-MLL peptide TR-FRET counterscreen. Potency, µM (doses to about 57.6 µM), without a hit: at the top dose activity, negative = inhibition, usual class: inhibitors. actives 20% (n = 120)
* = called active by the depositor; ? = inconclusive; . = no result shown. Unless noted, the call rests on the fitted dose curve; in most records, active means well fitted curve in the direction sought with a large enough effect; inconclusive means small, poorly fitted or top-dose-only effect, or another doubt; inactive means no such curve, though single readings can be large; an effect the other way counts as inactive or inconclusive.

SMILES	CBFb RUNX1 block	Epigenetic reg	PTAP TSG101 blk	Vif-A3G inh	MBNL1-CUG inh	Vif-A3F inh	MBNL1 TRFRET	MBNL1 AlphaScrn	MBNL1 HTRF CS
CCOc1ccc(NC(=O)CC2C(=O)N(c3ccc(F)cc3)C(=O)N2Cc2ccc(OC)c(OC)c2)cc1 (stereo not given)	.	-2.7%	.	-2.4%	.	0.4%	.	.	.
COc1ccc(N2CCN(CC(=O)Nc3ccc(-n4cnnn4)cc3)CC2)cc1	2.3%	-2.0%	-5.3%	-0.4%	-6.9%	0.3%	-0.5%	?	1.5%
CC1CCCN(c2nc3nonc3nc2Nc2ccccc2F)C1 (stereo not given)	-3.1%	1.2%	-3.2%	-7.1%	-3.2%	3.4%	.	.	.
C[C@@H]1NC(=O)[C@@H](N)CNC(=O)[C@H](C2CCNC(N)=N2)NC(=O)/C(=C/NC(N)=O)NC(=O)[C@H](CNC(=O)C[C@@H](N)CCCN)NC1=O (stereo not given in full)	.	.	.	.	.	.	.	.	-11.0%
O=c1c2ccccc2nc(COc2ccccc2)n1/N=C/c1ccc(O)cc1O	-21.0%	0.1%	-0.6%	-7.2%	-7.1%	-7.4%	.	.	.
O=C(COc1ccccc1C(=O)Nc1cccc([N+](=O)[O-])c1)Nc1ccc(Br)cc1	.	.	.	2.7%	.	.	.	.	.
O=C(CCO)c1ccc(O)cc1	.	0.0%	-18.1%	1.3%	25.1µM*	-3.2%	?	?	-0.3%
Cc1cc(N2CCN(C)CC2)nc2ccc(NC(=S)NCCN3CCc4ccccc4C3)cc12	0.1%	-3.8%	0.0%	0.1%	25.1µM*	-29.7%	-20.0%	-25.4%	-18.6%
NCCCC(N)CC(=O)NC1CNC(=O)C(C2CC(O)N=C(N)N2)NC(=O)/C(=C/NC(N)=O)NC(=O)C(CO)NC(=O)C(CO)NC1=O (stereo not given)	.	.	.	.	.	.	?	?	.
CCOC(=O)/C=c1\s/c(=C\c2ccc(C(=O)OC)cc2)c(=O)n1CC(=O)Nc1ccccc1	-3.1%	?	-0.3%	0.8%	5.3%	?	.	.	.
Cc1c(F)cccc1Cn1cnc2c(cnn2C(C)(C)C)c1=O	.	.	.	0.2%	.	.	.	.	.
CCOC(=O)C1(CCOc2ccccc2)CCN(Cc2ccc(-n3cccn3)cc2)CC1	-2.5%	2.6%	-4.8%	-0.7%	11.2µM*	-6.0%	6.51µM*	?	-46.3%
CN1CCN(c2ccc(NC(=O)c3ccc([N+](=O)[O-])o3)cc2Cl)CC1	.	.	-7.6%	?	?	-0.7%	.	.	.
O=C(NC1(O)C(=O)c2ccccc2C1=O)c1ccccc1	8.4%	1.3%	-0.1%	2.5%	.	0.4%	20.6µM*	13µM*	0.6%
COCCNC(=O)C(c1cccs1)N(C(=O)Cn1nnc2ccccc21)c1ccc(OC)cc1 (stereo not given)	0.1%	-1.2%	-1.5%	-0.2%	28.2µM*	-3.1%	-3.6%	-11.2%	2.1%
O=C(C[N+]1(CCO)CCOCC1)c1cccc2ccccc12	.	.	.	3.5%	.	.	.	.	.
